From PubChem BioAssay
Shown are actives, neighbours in structure and some others; about 9.3% of the full set was active somewhere.
SMN2 splice enh: enhancers of SMN2 splice variant expression. HEK293 SMN2-luciferase splicing reporter, luminescence, 30-36 h. Potency, µM (series often up to 46.1 µM), hits mostly activators. hit rate 2.8% among 210,000. AID 1458; note: nearly all actives have a fitted effect of over 55% in size
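HEK293 cells carry an SMN2 […]–luciferase reporter in which exon 7 inclusion puts luciferase in frame. Cells were plated 10-12 h before compound addition, then incubated 30-36 h at 37C. ONE-Glo luminescence was read; sodium butyrate at 4.5 mM final served as control.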
ELG1 repair inh: ELG1-dependent DNA repair inhibition | HEK293T ELG1-luciferase reporter, luminescence, 16 h; DNA damage induced by 5-fluorouridine | Potency, µM (titrated, usually from 46.1 µM), most hits filed as inhibitors | hit rate 2.3% among 330,000 | AID 504467; note: nearly all actives have a fitted effect of over 55% in size
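Quantitative HTS, concentration-response format. 2,000 cells/well co-treated with 5-fluorouridine and compound, 16 hr in 5% CO2 at 37 °C; ONE-Glo luminescence read after 30 min.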
Rab9 prom act: activates the Rab9 promoter; hit rate 2.8% among 320,000; Huh7 Rab9 promoter-luciferase reporter, luminescence, 24 h; AID 485297; Potency, µM (titrated, usually from 9.22 µM), actives largely listed as activators; note: nearly all actives have a fitted effect of over 60% in size
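Luminescence read-out: Huh7 cells stably expressing Rab9-luciferase, treated 24 h with compound at 37 °C, then lysed with luciferase reagent for 10 min at ambient before reading.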
FLuc counter: firefly luciferase modulation, counter-screen for miR-21 project; Potency, µM (highest dose often 57.5 µM), hits mostly inhibitors; AID 588342; hit rate 6.9% among 360,000; purified FLuc, Km substrates, luminescence inhibition; note: nearly all actives have a fitted effect of over 55% in size
Target sequence (P08659 whole entry, looked up): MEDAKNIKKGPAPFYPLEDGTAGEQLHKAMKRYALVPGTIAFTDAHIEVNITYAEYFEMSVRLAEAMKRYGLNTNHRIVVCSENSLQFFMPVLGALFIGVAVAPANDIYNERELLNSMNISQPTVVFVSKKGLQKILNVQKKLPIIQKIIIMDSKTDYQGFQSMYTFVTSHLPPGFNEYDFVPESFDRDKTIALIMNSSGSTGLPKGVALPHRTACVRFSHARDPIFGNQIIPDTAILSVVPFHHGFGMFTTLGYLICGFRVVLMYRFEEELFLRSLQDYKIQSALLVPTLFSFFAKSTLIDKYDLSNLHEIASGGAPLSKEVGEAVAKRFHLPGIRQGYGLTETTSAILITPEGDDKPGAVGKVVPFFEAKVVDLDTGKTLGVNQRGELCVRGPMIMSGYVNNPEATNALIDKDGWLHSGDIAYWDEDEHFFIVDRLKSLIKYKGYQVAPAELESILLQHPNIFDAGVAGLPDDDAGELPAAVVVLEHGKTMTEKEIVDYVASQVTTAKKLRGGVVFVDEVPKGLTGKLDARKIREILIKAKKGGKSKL
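Purified P. pyralis luciferase (10nM final) with 10uM D-luciferin and 10uM ATP (Km levels) in 50mM Tris acetate pH 7.5, 10mM Mg acetate, 0.01% Tween-20, 0.05% BSA; qHTS 6-point titration, ~60 µM downward; luminescence read.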
NPC1 promoter act: NPC1 promoter activation; hit rate 2.4% among 320,000; Huh7 NPC1 promoter luciferase reporter, 24 h; Potency, µM (series often up to 9.22 µM), usual class: activators; note: nearly all actives have a fitted effect of over 60% in size
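NPC1 promoter–luciferase Huh7 cells; 24 h compound; luminescence.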
ELG1 genotox: induces genotoxicity in HEK293T cells with luciferase-tagged ELG1; HEK293T ELG1-luciferase reporter, luminescence, 16 h; Potency, µM (top dose mostly 46 µM), usual class: activators; hit rate 1.3% among 330,000; AID 504466; note: nearly all actives have a fitted effect of over 60% in size
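HEK293T cells expressing luciferase-tagged ELG1 were treated with compound or DMSO for 16 hr at 37°C. Luciferase activity was then read after 30 min with ONE-Glo at room temperature; rising signal flags genetic stress.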
Hits are given with their value; - = inactive; ? = inconclusive; . = not tested or not shown; [ ] = dose if it differs, or a comment. Calls come from the whole dose curve; as a rule, active = well fitted curve in the direction sought with a large enough effect; inconclusive = small, poorly fitted or top-dose-only effect, or another doubt; inactive = no such curve, though single readings can be large; an effect the other way counts as inactive or inconclusive.

SMILES	SMN2 splice enh	ELG1 repair inh	Rab9 prom act	FLuc counter	NPC1 promoter act	ELG1 genotox
O=C(NCCN1CCN(c2ccccc2)CC1)c1cccc(Cl)c1	.	-	-	-	-	-
O=C(Nc1ccccc1)c1ccc(-c2ccccc2C(F)(F)F)o1	-	?	-	17µM	-	-
O=C(COc1ccc(S(=O)(=O)N2CCCC2)cc1Cl)NCc1ccco1	-	-	-	-	-	-
CC1CCC/C(=C\Nc2ccccc2C(=O)O)C1=O (stereo not given)	-	?	-	24µM	-	-
O=C(c1ccc2c(c1)OCO2)N1CCc2ccccc2C1	?	?	-	21µM	?	?
CCN(CCNC(=O)C1CCCN(Cc2nc(-c3ccc(OC)cc3)oc2C)C1)c1ccccc1 (stereo not given)	-	?	-	-	-	-
C=C(C)CSc1nc(N)c(C#N)c(-c2ccc(C)cc2)c1C#N	-	.	.	15.1µM	.	.
Cc1nc2sc(C(=O)OCC(=O)N3c4ccccc4CC3C)c(C)c2c(=O)[nH]1 (stereo not given)	-	-	-	-	-	-
CCOCCCNC(=O)c1ccc2c(c1)OCO2	14µM	?	?	?	-	-
C/C(=N\NC(=O)c1ccc(N/N=C(\C)c2ccncc2)cc1)c1ccncc1	-	23µM	-	?	-	-
COc1ccccc1C1CC(c2ccco2)=NN1c1ccccc1 (stereo not given)	-	-	-	-	-	-
Nc1nnc(SCC(=O)Nc2cc(S(=O)(=O)N3CCOCC3)ccc2Cl)s1	-	-	-	-	-	-
COc1ccc(N2CCN(c3nc4c(C)cccn4c(=O)c3/C=C(\C#N)C(N)=O)CC2)cc1	.	13µM	-	-	-	-
Cc1ccccc1COc1ccc(-c2nn[nH]n2)cc1	.	?	-	27µM	-	-
COc1ccc(C(=O)c2oc3ccccc3c2N)cc1	13µM	?	?	11µM	3.5µM	9.2µM
CC(C)CCN1CCN(Cc2cnc(N3CCCC3)s2)CC1CCO (stereo not given)	.	-	-	-	-	-
Nc1ccc(Nc2nc(-c3ccncc3)cs2)cc1	-	?	?	4.8µM	?	?
C=CCNc1ncnc2c1cnn2-c1ccc(OC)cc1	?	?	0.4µM	3.4µM	0.63µM	?
C/C(=N\Nc1nc(N2CCOCC2)nc(N2CCOCC2)n1)c1cccc([N+](=O)[O-])c1	-	?	-	-	-	-
O=C(Nc1nc2c(F)cccc2s1)c1ccco1	.	?	1.12µM	4.78µM	1.12µM	7.3µM
CCc1ccc(NC(=O)C2CCN(c3ccc(Sc4ccc(C)cc4)nn3)CC2)cc1	-	.	.	-	.	.
CCN(CC)C(=O)CSc1nnc(-c2ccco2)o1	?	?	-	?	-	-
CCOc1ccc(-n2c(SCC(=O)O)nc3sc4c(c3c2=O)CCCC4)cc1	.	-	-	-	-	-
Cc1ccc(C(=O)Nc2cccc(-c3ccc(N4CCOCC4)nn3)c2)cc1	.	?	3.5µM	1.3µM	2.5µM	-
CC(=O)Nc1ccc(NC(=O)COC(=O)/C(=C/c2ccccc2)n2nnnc2C)cc1	.	?	-	-	-	-
SMILES	SMN2 splice enh	ELG1 repair inh	Rab9 prom act	FLuc counter	NPC1 promoter act	ELG1 genotox
CC1=NN(C(N)=S)C(=O)C1N=Nc1ccccc1Cl (stereo not given)	.	?	-	?	-	-
O=C(Nc1ccn(-c2ccccc2)n1)c1ccc(S(=O)(=O)N2CCCCCC2)cc1	-	5.2µM	-	-	-	-
CCOc1ccc(Oc2ccc(S(=O)(=O)N3CCOCC3)cc2N)cc1	-	9.2µM	-	-	-	-
Cc1ccc(C(=O)NC(=S)Nc2ccccc2C(F)(F)F)cc1	.	-	-	?	-	-
Cc1sc2c(c1C)CN(Cc1ccncc1)CN2C(=O)c1ccco1	-	?	-	?	-	-
COc1ccc(Nc2nc(N)nc(CSc3nncn3C)n2)cc1	-	?	?	15µM	-	21µM
CN1C(=O)/C(=C/c2cn(CC(=O)NCc3ccco3)c3ccccc23)NC1=S	.	-	-	-	-	-
COc1ccc(C)cc1-n1nc2ccccc2n1	-	-	-	-	-	-
CC#CCCCC(=O)Nc1ccccc1C(=O)O	?	?	?	19µM	?	?
COc1ccc(/C=N/NC(=O)c2ccc3nc[nH]c3c2)cc1	.	?	-	21µM	-	-
Nc1ccc(N=Nc2ccccc2)c(N)n1	?	?	-	17µM	-	?
O=C(Nc1ccc(F)cc1)Nc1ccc2ccccc2n1	.	-	-	-	?	-
O=C(C(=O)N1CCCCCC1)c1c[nH]c2ccccc12	.	-	-	-	-	-
COCCN1Cc2c(sc(C)c2C)N(C(=O)c2ccccc2)C1	-	?	-	19µM	?	-
COc1ccc(-c2ccc(C(C)=O)cc2)cc1[C@H]1[C@@H]2C=CCC[C@@]2(C)C(=O)N1Cc1ccccc1	.	21µM	-	-	-	-
COc1ccc(-c2noc(-c3cccc(Cl)c3)n2)cc1OC	?	?	-	?	?	?
c1ccc2c(c1)nc(Nc1ccc(N3CCCCC3)cc1)c1nncn12	.	-	-	4.78µM	-	-
O=C(Nc1cccc(S(=O)(=O)N2CCCC2)c1)c1cccc(OC(F)F)c1	.	?	-	-	-	-
O=C(COc1ccc(Cl)cc1)Nc1ccccc1Cl	.	?	-	17µM	-	?
CC(C)[C@H](CO)N(Cc1cccc(F)c1)c1nc(Nc2cccc(Cl)c2)c2ncn(C(C)C)c2n1	.	-	-	-	-	-
COc1ccccc1/C=C1\S/C(=N/NC(=O)c2cccc(Br)c2)NC1=O	-	-	-	9.53µM	-	-
Cc1c(CC(=O)N[C@@H](C)C(=O)O)c(=O)oc2cc3occ(-c4ccccc4)c3cc12	.	-	-	21µM	-	-
Cc1cccc(OCc2nnc(-c3ccc(F)cc3)o2)c1	.	?	-	17µM	-	-
Cc1c(Cl)c([N+](=O)[O-])nn1CC(=O)NC(C)C1CC2CCC1C2 (stereo not given)	-	-	-	-	-	-
COc1ccc(OC)c(Nc2c3ccccc3nc3ccccc23)c1	.	12µM	-	?	-	-
O=c1c2c(-c3ccc(Cl)cc3)csc2ncn1/N=C/c1cccc([N+](=O)[O-])c1O	-	-	-	?	-	-
O=C(O)CC(C(=O)OCCOc1ccccc1)N1CCOCC1 (stereo not given)	-	-	-	-	-	-
O=C(CCc1ccccc1)Nc1cc(C(F)(F)F)ccc1Cl	-	-	-	-	-	-
